The values below come from PubChem BioAssay (NCI).

About 83,000 compounds went through this panel and 20% of them were active in at least one assay; those are over-represented in the sample as a whole.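 The endpoint reported here, percent growth, reads 100 for growth as untreated, 0 for no net growth and -100 for all cells dead.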 A number with no mark means an inactive call. The source made the active and inactive calls. How the source made its calls: active means growth percent below 10; inactive means the rest.

Test systems include SK-MEL-2 melanoma; EKVX NSCLC; UO-31 renal; TK-10 renal; ACHN renal; CAKI-1 renal; A498 renal; CCRF-CEM leukemia; MOLT-4 leukemia.
Holding throughout (assay): NCI-60 one-dose screen, 48 h (100 = growth as untreated, 0 = no growth, -100 = all killed)
What all share (conditions): 10 µM unless noted

For `CCCSc1nc(NCCc2c[nH]c3ccccc23)c(C#N)c(-c2ccc(OC)cc2)n1`, the growth in the assay on SK-MEL-2 melanoma was 75.5%; in the assay with EKVX NSCLC, 32.5%; in the assay on UO-31 renal it was 41.8%; in the assay with TK-10 renal, 82.9%; in the assay on ACHN renal, 64.9%; in the assay with CAKI-1 renal, 51%. Also, the growth is 61.4% in the assay on A498 renal, 25.7% in the assay with CCRF-CEM leukemia and 26.1% in the assay on MOLT-4 leukemia.
In the case of `O=C(/C=C/c1ccc(O)c(O)c1)NC1CCOC1O` (stereo not drawn), the growth in the assay on SK-MEL-2 melanoma was 113%; in the assay on EKVX NSCLC it was 97.1%; in the assay on UO-31 renal, 80.4%; in the assay with TK-10 renal, 109%; in the assay with ACHN renal, 104%; in the assay on CAKI-1 renal it was 92.9%. Besides, the growth was 109% in the assay with A498 renal, 96.4% in the assay with CCRF-CEM leukemia and 96.3% in the assay on MOLT-4 leukemia.
`Clc1ccc(-c2ccc(OCCCN3CCN(c4ccncc4)CC3)cc2)cc1`: the growth in the assay on SK-MEL-2 melanoma is 100%; with EKVX NSCLC, 30.7%; in the assay with UO-31 renal, 66.3%; in the assay on TK-10 renal, 89.5%; in the assay with ACHN renal, 87.8%; in the assay with CAKI-1 renal, 66.6%. Further, the growth with A498 renal was 84.7%; in the assay with CCRF-CEM leukemia, 4.35% (active); with MOLT-4 leukemia, 1.95% (active).
For `CC(=O)OC[C@@]1(C)C2CC[C@]3(C)C(CC=C4C5CC(C)(C)CC[C@]5(C(=O)Nc5cccc(C)c5)CC[C@]43C)[C@@]2(C)C[C@@H](OC(C)=O)[C@@H]1OC(C)=O` (stereo partly drawn), the growth in the assay on SK-MEL-2 melanoma was 38.7%; with EKVX NSCLC, 30.7%; in the assay with UO-31 renal, 37.4%; in the assay with TK-10 renal, 52.9%; in the assay on ACHN renal, 38.8%; in the assay with CAKI-1 renal, 42.2%. Besides, the results for the growth with A498 renal, in the assay with CCRF-CEM leukemia and in the assay on MOLT-4 leukemia were 59.6%, 30.4% and 30.7%, respectively.
As for `CN(C)c1ccnc(CNCCSC2(c3ccc(C(F)(F)F)cc3)c3ccccc3CCc3ccccc32)c1`, the growth in the assay with SK-MEL-2 melanoma was -37.6% (active); with EKVX NSCLC, -25.3% (active); with UO-31 renal, 1.7% (active); with TK-10 renal, 0.0233% (active); in the assay on ACHN renal it was -12.1% (active); in the assay with CAKI-1 renal, -0.905% (active). The figures for the growth in the assay on A498 renal, with CCRF-CEM leukemia and in the assay with MOLT-4 leukemia were -4.68% (active), -43.6% (active) and -20.9% (active), respectively.
With `Clc1cccc(-c2ccc(OCCCN3CCN(c4ccncc4)CC3)cc2)c1`, the growth was 74% with SK-MEL-2 melanoma; 11.6% with EKVX NSCLC; 30.4% in the assay on UO-31 renal; 41.9% in the assay with TK-10 renal; 49.4% with ACHN renal; 5.23% (active) with CAKI-1 renal. Further, the growth was 65.5% with A498 renal, -28.7% (active) in the assay on CCRF-CEM leukemia and -47.4% (active) in the assay with MOLT-4 leukemia.
Consider `CCCSc1nc(Nc2ccc(S(N)(=O)=O)cc2)c(C#N)c(-c2ccc(Cl)cc2)n1`, for which the growth with SK-MEL-2 melanoma was 67.9%; with EKVX NSCLC, 50.6%; with UO-31 renal it was -68.6% (active); with TK-10 renal, -16.4% (active); with ACHN renal, -66.8% (active); with CAKI-1 renal, -54.5% (active). For the same compound, the values for the growth in the assay with A498 renal, with CCRF-CEM leukemia and in the assay with MOLT-4 leukemia were -41.8% (active), 81.4% and 50.4%, respectively.
With `COc1ccc2c(c1)C(=N/N=C(\C)c1ccc(OC)c(S(N)(=O)=O)c1)C(=O)N2`, the growth with SK-MEL-2 melanoma is 92.6%; in the assay with EKVX NSCLC, 90.3%; in the assay with UO-31 renal it was 95.1%; in the assay with TK-10 renal, 102%; in the assay with ACHN renal, 101%; with CAKI-1 renal it was 79.5%. Besides, the values for the growth in the assay on A498 renal, in the assay on CCRF-CEM leukemia and in the assay on MOLT-4 leukemia were 99.5%, 74% and 94.5%, respectively.
For the compound `CCCSc1nc(NCCc2c[nH]c3ccccc23)c(C#N)c(-c2ccccc2)n1`, the growth in the assay with SK-MEL-2 melanoma is 75%; in the assay with EKVX NSCLC, 35.7%; in the assay on UO-31 renal it was 64.5%; with TK-10 renal, 107%; with ACHN renal, 78.2%; in the assay with CAKI-1 renal, 57.1%. Moreover, the values for the growth with A498 renal, in the assay with CCRF-CEM leukemia and in the assay with MOLT-4 leukemia were 82.5%, 40.4% and 44.7%, respectively.
For the compound `COc1ccc(N2N=C(c3ccc4c(c3)OCO4)CC2c2cccc(NC(=O)CCNS(=O)(=O)c3ccc(Cl)cc3)c2)cc1` (stereo not drawn), the growth with SK-MEL-2 melanoma was 44.5%; in the assay on EKVX NSCLC, 13.1%; with UO-31 renal, 35.3%; in the assay with TK-10 renal, 51.9%; in the assay on ACHN renal, 24.9%; in the assay on CAKI-1 renal, 30.4%. The growth was -4.53% (active) with A498 renal, 18.7% with CCRF-CEM leukemia and 10.3% with MOLT-4 leukemia.
As for `COc1ccc(C(SCCNCc2cc(N(C)C)ccn2)(c2ccccc2)c2ccccc2)cc1`, the growth is -34.9% (active) in the assay with SK-MEL-2 melanoma; 9.49% (active) in the assay on EKVX NSCLC; 15.4% in the assay with UO-31 renal; 24.5% in the assay on TK-10 renal; 20.3% in the assay on ACHN renal; 11.3% in the assay with CAKI-1 renal. Moreover, the values for the growth in the assay with A498 renal, in the assay with CCRF-CEM leukemia and with MOLT-4 leukemia were 4.54% (active), 4.47% (active) and 9.51% (active), respectively.
With `CC(=O)OC[C@@]1(C)C2CC[C@]3(C)C(CC=C4C5CC(C)(C)CC[C@]5(C(=O)Nc5ccc(F)cc5)CC[C@]43C)[C@@]2(C)C[C@@H](OC(C)=O)[C@@H]1OC(C)=O` (stereo partly drawn), the growth is 32.6% with SK-MEL-2 melanoma; 28.1% in the assay on EKVX NSCLC; 38.6% in the assay with UO-31 renal; 56.5% in the assay on TK-10 renal; 38.6% in the assay on ACHN renal; 44.9% in the assay with CAKI-1 renal. Moreover, the growth with A498 renal is 63.1%; in the assay with CCRF-CEM leukemia, 29.8%; in the assay with MOLT-4 leukemia, 35%.
